Measurements as given in article PMC5540273 (PLoS ONE, 2017).

Experiments:
Settings in all cases: concentration: 1 μM, replicates: in singlicate; n = 1
[1] = test system: FGFR4
[2] = test system: FGR
[3] = test system: FLT1
[4] = test system: FLT3-autoinhibited
[5] = test system: FLT3
[6] = test system: FLT4
[7] = test system: FRK
[8] = test system: FYN
[9] = test system: GAK
[10] = test system: T1, GCN2(Kin.Dom.2,S808G)
T1 construct: gene EIF2AK4
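Further: KINOMEscan kinase panel screen.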

SMILES	%Inh [1] [%]	%Inh [2] [%]	%Inh [3] [%]	%Inh [4] [%]	%Inh [5] [%]	%Inh [6] [%]	%Inh [7] [%]	%Inh [8] [%]	%Inh [9] [%]	%Inh [10] [%]
CSc1ccc(NC2=C(c3ccccc3Cl)C(=O)NC2=O)cc1 [SB-342411]	16	14	6	0	0	1	9	0	14	0
Cl.Fc1ccccc1COc1ccc(Nc2ncnc3ccc(-c4nnc(C(F)(F)F)o4)cc23)cc1Cl [GW424170]	0	6	18	0	0	3	0	0	0	0
Cn1ccc2ncnc(Nc3ccc(Oc4cccc(Cl)c4)c(Cl)c3)c21	0	0	0	17	0	18	4	1	0	28
COc1ccc(Nc2nccc(N3CCC(NC(=O)c4cccc(NC(C)=O)c4)C3)n2)cc1 (centres unmarked) [GSK1379732]	3	27	23	0	0	6	0	0	16	9
O=c1cc(N2CCOCC2)nc2n(Cc3cccc(Cl)c3)ccn12 [GSK2296823]	5	15	19	14	0	1	7	0	2	0
Fc1ccc(-c2ncn(CCCNCc3ccccc3)c2-c2ccncc2)cc1	0	17	0	0	0	22	0	0	0	0
FC(F)(F)c1ccc(-c2cc(-c3c[nH]nc3-c3ccccn3)ccn2)cc1 [GW599550]	0	14	20	0	0	17	0	38	46	0
COc1ccc(NC(=O)c2ccc(-c3cc(-c4nnc(C)o4)ccc3C)cc2)cc1 [GW595885]	0	10	19	0	0	0	10	6	0	14
Cc1cccc(-c2nc(Nc3ccc4[nH]nnc4c3)c3ccccc3n2)n1 [GW867587]	0	0	0	0	0	0	0	0	0	0
CN1c2ccc(-c3ccc(C(=O)NCCO)cc3)cc2-c2[nH]ncc2S1(=O)=O	8	34	11	20	37	7	1	15	21	34
Cc1ccc(O)cc1Nc1cc(C(F)(F)F)nc2ccc(-c3ccncc3)cc12 [GW630823]	5	22	14	0	27	13	14	7	4	0
O=C(Nc1n[nH]c2nc(-c3ccco3)c(Br)cc12)c1ccc(CN2CCCC2)cc1.O=C(O)[C@H](O)[C@@H](O)C(=O)O [SB-742352]	0	3	34	51	95	1	0	0	0	0
CCCc1ccc(S(=O)(=O)NC2CCN(c3ccnc(Nc4ccc(OC)cc4)n3)C2)cc1 (centres unmarked) [GSK1379737]	8	12	3	0	26	9	0	7	0	33
Nc1nc(-c2cccnc2)c(-c2ccnc3ccccc23)s1 [GW684083]	0	24	29	0	16	0	5	12	77	24
Fc1cccc(COc2ccc(Nc3ncnc4cc[nH]c34)cc2Cl)c1	11	18	6	16	0	0	21	13	14	0
Cc1ccc(NC(=O)c2cccc(C#N)c2)cc1-c1ccc(C(=O)Nc2ccncc2)cc1 [GSK1398463]	25	47	33	21	0	12	92.9	22	14	0
CN1CCC(n2cnc(-c3ccc(F)cc3)c2-c2ccnc(NC3CCNCC3)n2)CC1 [SB-229482]	0	0	0	0	27	0	0	1	0	0
